IDE act = IDE (human) activation, cell-based | activation, % at 5.96 µM | HEK cells, FAbeta-B cleavage, fluorescence polarization; 0% vehicle, 100% cell-free pure enzyme wells | 0.073% of 340,000 active | P14735;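 active = activation above the mean of all tested compounds plus 3 SD, set per screening campaign, cut at about 17% in these data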
IDE cell inh = cellular human IDE inhibition; 0.41% of 320,000 active; inhibition, % at 5.59 µM; HEK cells, FAbetaB cleavage, fluorescence polarization; P14735; AID 434962;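 active = percent inhibition above the average of all tested compounds plus 3 SD, set per screening campaign, cut at about 16% in these data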;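 note: IDE supplied by intact live HEK cells; FP after avidin binding of uncleaved biotin substrate so inhibition keeps polarization high; 0% = DMSO wells and 100% = 60 µM reference IDE inhibitor Ii1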
PolyA inhibitor = inhibitors of polyadenylation in S. cerevisiae | S. cerevisiae SKY197-pL101 polyadenylation reporter, beta-gal luminescence; efflux-impaired pdr1/pdr3 knockout yeast; score 100 = 6 SD above DMSO | activity score, % at 12 µM | 0.02% of 300,000 active;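 active = lowest replicate activity score at least 50, where 100 means six control SD above control mean; inconclusive = lowest score under 50 but half or more replicates reach 50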;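 note: yeast exposed to compound for 9 h at 30 °C; higher score means more reporter readthrough which indicates perturbed polyadenylation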
PfM18AAP inh = PfM18AAP enzyme inhibition; recombinant PfM18AAP, H-Glu-NHMec fluorogenic cleavage; inhibition, % at 7.35 µM; 1.2% of 290,000 active; AID 1822;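 active = inhibition above the campaign mean inhibition over all tested compounds plus 3 SD, cut at about 28% in these data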;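 note: 0% = plate median of test compound wells and 100% = 2 mM ZnCl2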
ALR H2O2 inh = inhibitors of human sulfhydryl oxidase ALR | P55789 | purified ALR, DTT oxidation, H2O2 HRP-luminol luminescence | inhibition, % (concentration not given with the values) | 3.8% of 290,000 active | AID 485317;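 active = mean replicate inhibition above about 79%, with every replicate also reaching it, limit read from the data; inconclusive = only one of the two criteria met; inactive = mean below limit and not every replicate reaching it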
Target sequence (P55789 whole entry, looked up): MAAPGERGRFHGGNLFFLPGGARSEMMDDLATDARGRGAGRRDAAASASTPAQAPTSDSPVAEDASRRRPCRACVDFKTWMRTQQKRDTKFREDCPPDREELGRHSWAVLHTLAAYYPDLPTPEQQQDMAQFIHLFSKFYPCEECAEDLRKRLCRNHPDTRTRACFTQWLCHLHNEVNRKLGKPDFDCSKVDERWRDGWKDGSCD
CaV13 FRET inh = Disruptors of the CACNA1D IQ motif to Ca2+-dependent inactivation inhibitor domain association, primary screening, Förster resonance energy transfer in intact living …; HEK cells, CFP/YFP FRET ICDI-IQ, plate reader, 10 min; percent FRET-ratio fall versus neutral wells; inhibition, % at 12.3 µM; 0.098% of 340,000 active; AID 743397;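 active = mean replicate inhibition of at least 30% and at least 1% of replicates passing that level; inconclusive = only one of the two criteria is met; inactive = neither criterion is met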;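 note: 0% = median of the neutral control wells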
The depositor's hits bear a star; ? = inconclusive; / = not tested or not shown; + = active, no number. Most compounds without a hit are left out; they make up all but 4.1% or so of the library.

SMILES | IDE act | IDE cell inh | PolyA inhibitor | PfM18AAP inh | ALR H2O2 inh | CaV13 FRET inh
CCN1C(c2ccc(F)cc2)=CS/C1=C(/C#N)c1nnc2n1-c1ccccc1SC2 | / | / | / | / | / | -12.5
Cc1ccc([C@@H]2CC(=O)[C@@H]3CN(S(=O)(=O)c4ccc(C)cc4)[C@H](c4ccccc4)C[C@@H]3N2S(=O)(=O)c2ccc(C)cc2)cc1 | / | / | / | / | / | -3.5
Nc1cc2ccncc2c2ccccc12 | 3.0 | 3.4 | 21.8 | 2.3 | 98.0* | -3.0
C[C@@H]1Cn2cnc(C(=O)Nc3ccccc3)c2C(=O)N1 | / | / | / | / | / | -9.2
O=C(N/N=C/c1coc2ccc(Cl)cc2c1=O)c1ccc(O)cc1 | -2.3 | / | -9.9 | 5.6 | 97.9* | -2.7
COc1ccccc1CCn1cnc(-c2ccccc2OC)c1C(C)C | / | / | / | / | / | -7.7
Cc1ccc(-c2nc3cnccn3c2Nc2ccccc2)o1 | -8.5 | -1.0 | 3.1 | / | 98.2* | -6.3
CC(Oc1ccc(Cl)cc1Cl)C(=O)Nc1ccc(O)cc1 (stereo not drawn) | 2.4 | -0.3 | -17.6 | 4.9 | 98.3* | 0.0
CC(=O)Nc1ccc(S(=O)(=O)NC(C)C(=O)NC(C)c2ccccc2)cc1 (stereo not drawn) | 4.1 | 6.4 | 25.8 | 4.0 | 98.7* | -2.0
COc1cc(/C=N/NC(=O)CNc2n[nH]c(=O)[nH]c2=O)ccc1O | 4.5 | -2.7 | 6.3 | 1.6 | 97.9* | -1.8
CCC(=O)N(C)CCc1cc2c(c(OC)c1/C=N/Nc1ccc(C(=O)O)cc1)OCO2 | 0.9 | 9.3 | 5.5 | 25.0 | 98.7* | -3.2
COc1cc(/C=N/n2cnnc2)ccc1OC(=O)c1ccncc1 | 6.6 | -0.6 | -6.5 | 6.1 | 98.2* | -3.9
CCC1(c2ccc(Cl)cc2)NC(=S)N(c2ccccc2)N1 (stereo not drawn) | -2.0 | -1.2 | -11.0 | 11.8 | 94.5* | -5.0
COc1ccccc1Cc1c(-c2ccc(C#N)cc2)nc2c(C)cc(Br)cn12 | / | / | / | / | / | -6.5
Nc1ccc(NC(=O)Nc2ccc(N)cc2)cc1 | 0.9 | / | 2.5 | -1.1 | 99.2* | -3.5
CCN(CCC#N)c1ccc(/C=N/Nc2nc(C)cc(=O)[nH]2)c(C)c1 | 4.6 | 1.3 | 1.3 | 4.3 | 98.8* | -5.3
Cc1cccc(/C=N/Nc2nncc3ccccc23)c1 | 0.0 | 4.8 | -29.8 | 5.4 | 96.5* | 10.7
CCC(CNC(=O)c1c(C)nn(-c2ccccc2)c1Cl)c1ccccc1 (stereo not drawn) | -3.3 | -10.2 | -2.7 | 4.1 | 1.6 | -4.7
CN(Cc1ccc(Cl)cc1Cl)C(=O)CNC(=O)c1ccco1 | 4.6 | 1.1 | 2.4 | 7.4 | -3.3 | -1.9
Cc1oc(-c2cccs2)nc1CS(=O)CC(=O)NCCCN1CC(C)CC(C)C1 (stereo not drawn) | -1.2 | -1.1 | -11.5 | -16.2 | 98.8* | -6.9
O=C(Nc1nnc(-c2ccco2)o1)c1ccc(Cl)s1 | 1.1 | 0.9 | -5.6 | 5.2 | 96.4* | /
CN1C(=O)/C(=C/c2ccc(OCc3ccc(C(=O)O)cc3)c(Cl)c2)NC1=S | 0.9 | -1.8 | -9.1 | -1.6 | 39.1 | -19.8
O=C(CCC(=O)N/N=C/c1ccccc1O)NCc1ccccc1 | -1.1 | -1.9 | 0.3 | -8.2 | 6.4 | -7.4
Cc1ccc(/C=C/C(=O)c2ccc(O)cc2)cc1 | 0.6 | -1.8 | -20.8 | 4.2 | 10.7 | -4.0
Cc1nc(N)sc1N=Nc1ccc(Br)cc1 | -5.9 | 4.9 | -29.5 | 2.9 | 98.9* | -5.2
SMILES | IDE act | IDE cell inh | PolyA inhibitor | PfM18AAP inh | ALR H2O2 inh | CaV13 FRET inh
COc1ccc(S(=O)(=O)N2CCN(C(=O)COc3ccc(C)c(C)c3)CC2)cc1OC | 1.6 | -4.4 | -2.7 | -12.2 | -8.1 | -3.2
CN1CC(=O)N(CC(=O)Nc2ccc(SC(F)F)cc2)C1=O | 1.4 | -0.7 | -17.9 | -0.7 | 98.3* | -5.6
CC1CC(C)CN(C(=O)C2CCN(C(=O)Nc3ccccc3)CC2)C1 (stereo not drawn) | 0.3 | 3.6 | 19.3 | / | -35.3 | -6.8
Cc1no[n+]([O-])c1COc1cccc(/C=N/Nc2nncn2N)c1 | 8.7 | -1.5 | 14.1 | 28.3* | -54.7 | -4.1
Cc1ccc(C(=O)n2c(-c3ccccc3)cnc2SCC(=O)Nc2ccc(C)cc2C)cc1 | 2.3 | 8.2 | 0.2 | 3.3 | / | -14.9
C[C@@H]1O[C@@H](OC[C@@H]2O[C@H](Oc3c(-c4ccc(O)cc4)oc4cc(O)cc(O)c4c3=O)[C@@H](O)[C@H](O)[C@H]2O)[C@H](O)[C@H](O)[C@H]1O | 5.7 | -4.0 | / | / | 80.4* | -5.1
Cc1cc(Nc2n[nH]c(N)c2C#N)ccc1F | 3.2 | 5.8 | -5.9 | 14.4 | 95.0* | -4.3
O=C(c1cc(C(=O)N2CCCC2)cc([N+](=O)[O-])c1)N1CCCC1 | 3.8 | -2.1 | -0.2 | 3.9 | -3.3 | -2.1
C=CCOC(=O)C1=C(C)Nc2ncnn2C1c1cc(Br)ccc1F (stereo not drawn) | -2.5 | 1.8 | 16.7 | -6.3 | -5.0 | -3.6
O=C(Nc1ccccc1)Nc1ccc(Br)c(Cl)c1 | 2.5 | 1.3 | 28.7 | -2.7 | -4.3 | -1.9
CCOc1cccc(C(=O)N/N=C/c2coc3ccccc3c2=O)c1 | 1.4 | 8.8 | -5.9 | -6.7 | 27.4 | -6.2
O=C(Cn1cccn1)N1CCCC(Nc2ccc(F)c(F)c2)C1 (stereo not drawn) | -3.9 | 3.5 | 18.8 | 6.4 | 88.6* | -3.4
CC(=O)N1c2ccccc2C2(O)N=C(C)SC12 (stereo not drawn) | -11.8 | 12.7 | / | 41.9* | 53.3 | /
CC(=O)c1ccc(S(=O)(=O)N2CCNC(=O)C2)cc1 | -2.3 | 5.9 | / | / | 97.1* | -2.4
COc1ccc(-c2nc(CS(=O)CC(=O)NCCc3ccc(OC)c(OC)c3)c(C)o2)cc1 (stereo not drawn) | 6.3 | 4.4 | 11.9 | -7.8 | 98.1* | -2.1
CC(=O)Nc1ccc(NS(=O)(=O)c2ccccc2)cc1 | 3.0 | -1.5 | 5.4 | 6.3 | -7.9 | -14.2
CS(=O)(=O)c1ccc(S(=O)CC(=O)Oc2ccc(Cl)cc2)c([N+](=O)[O-])c1 (stereo not drawn) | / | 3.5 | -11.5 | 2.6 | 43.1 | /
O=C(Oc1coc(CSc2ncccn2)cc1=O)c1cccc([N+](=O)[O-])c1 | -2.0 | 0.1 | -8.1 | 8.5 | 97.1* | 1.5
CC1(C(=O)Nc2ccc3c(c2)OCO3)Cc2c(-c3cccc(C(F)(F)F)c3)ccnc2O1 (stereo not drawn) | / | / | / | / | / | -4.6
CC(=O)N1CCN(c2ccnc3cc(Cl)ccc23)CC1 | -17.8 | 9.2 | 5.8 | -10.6 | -6.5 | -5.4
CCOc1ccc(/C=N/Nc2nc(=O)[nH]nc2C)cc1OC | 7.0 | -1.9 | 8.1 | -0.7 | -0.3 | -4.1
Cc1ccc(Nc2c(-c3ccc(C)o3)nc3cnccn23)cc1 | 0.4 | 5.3 | -7.0 | -36.9 | / | -8.2
C#CCOCCOCCOCCNc1nc(N2CCN(C(=O)CCCCCCCCCCNC(=O)Cn3cc(CCCCCN)nn3)CC2)nc(N2CCN(C(=O)CCCCCCCCCCNC(=O)[C@@H](CCSC)n3cc(CCO)nn3)CC2)n1 | 31.2* | 4.0 | / | / | -9.4 | /

High-throughput results: PubChem BioAssay, several laboratories
